The list is not random: actives were taken first. Their share in the collection is about 2.6%.
14-3-3 Bad PPI = disrupts binding of bovine 14-3-3 zeta to phospho-Bad peptide; P63103; TR-FRET 14-3-3zeta/Dy647-pBad peptide displacement, 1 h; inhibition, % at 21.7 µM; hit rate 0.71% among 220,000; AID 781;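 active = inhibition above about 70%, limit read from the data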;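 also: 0% = full 14-3-3 plus peptide FRET controls and 100% = background without 14-3-3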
Mcl1 Bid PPI = Mcl-1/Bid interaction inhibition | TR-FRET Mcl-1/Bid-Dy647 peptide binding, 1536-well | hit rate 0.97% among 220,000 | inhibition, % at 21.7 µM | Q07820 | AID 1021;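 active = compounds that cut the binding signal by more than half at the single screening dose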;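 also: His-tagged Mcl-1 with europium anti-His antibody binding Bid BH3 peptide; 0% = Mcl-1 plus peptide wells and 100% = peptide-only wells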
Mcl1-Noxa inh = disrupts binding of human Mcl-1 to Noxa peptide | hit rate 1.5% among 220,000 | inhibition, % at 21.7 µM | Q07820 | TR-FRET Mcl-1/Noxa peptide binding, 2 h;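 active = compounds that cut the protein-peptide binding signal by more than 50% relative to plate controls in a single-dose test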;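 also: His-tagged Mcl-1 with rhodamine Noxa BH3 peptide and terbium anti-His antibody; 0% = Mcl-1 plus Noxa peptide wells and 100% = peptide-only wells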
MCL1-BIM inh = MCL1-BIM-BH3 interaction inhibition (human) | Q07820 | inhibition, % at 10.9 µM | hit rate 0.68% among 320,000 | GST-MCL1 / FITC-Bim-BH3 fluorescence polarization;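 active = inhibition above the mean inhibition of all tested compounds plus 3 SD, set per campaign, cut at about 40% in these data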;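 also: 0% = DMSO wells and 100% = unlabeled Bim-BH3 peptide control; higher means more loss of mP so more displacement of Bim peptide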
Bim-Mcl-1 = disrupts Bim peptide binding to human Mcl-1. Bead-based flow cytometry, Bim peptide-Mcl-1 binding. hit rate 0.1% among 190,000. inhibition, % at 10 µM. Q07820; in the data active = inhibition above about 40%;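 also: 0% = no compound tracer wells and 100% = peptide blocker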
eIF4E 4G PPI = eIF4E/eIF4G interaction inhibition in translation initiation; hit rate 0.37% among 220,000; TR-FRET eIF4E-eIF4GI(517-606) binding, 2 h; inhibition, % at 21.7 µM; AID 782; P63073+Q04637;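 active = inhibition above about 30%, limit read from the data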;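 also: 0% = full FRET control wells and 100% = background wells lacking eIF4GI fragment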
Target sequence (P63073 whole entry, looked up, the tested form may be a part): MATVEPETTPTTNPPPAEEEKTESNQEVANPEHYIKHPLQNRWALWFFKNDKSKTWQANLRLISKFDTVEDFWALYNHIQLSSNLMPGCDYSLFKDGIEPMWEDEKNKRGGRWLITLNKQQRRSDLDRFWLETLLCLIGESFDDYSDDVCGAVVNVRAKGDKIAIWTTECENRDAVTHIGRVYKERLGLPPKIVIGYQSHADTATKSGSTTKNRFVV
Target sequence (Q04637 whole entry, looked up, the tested form may be a part): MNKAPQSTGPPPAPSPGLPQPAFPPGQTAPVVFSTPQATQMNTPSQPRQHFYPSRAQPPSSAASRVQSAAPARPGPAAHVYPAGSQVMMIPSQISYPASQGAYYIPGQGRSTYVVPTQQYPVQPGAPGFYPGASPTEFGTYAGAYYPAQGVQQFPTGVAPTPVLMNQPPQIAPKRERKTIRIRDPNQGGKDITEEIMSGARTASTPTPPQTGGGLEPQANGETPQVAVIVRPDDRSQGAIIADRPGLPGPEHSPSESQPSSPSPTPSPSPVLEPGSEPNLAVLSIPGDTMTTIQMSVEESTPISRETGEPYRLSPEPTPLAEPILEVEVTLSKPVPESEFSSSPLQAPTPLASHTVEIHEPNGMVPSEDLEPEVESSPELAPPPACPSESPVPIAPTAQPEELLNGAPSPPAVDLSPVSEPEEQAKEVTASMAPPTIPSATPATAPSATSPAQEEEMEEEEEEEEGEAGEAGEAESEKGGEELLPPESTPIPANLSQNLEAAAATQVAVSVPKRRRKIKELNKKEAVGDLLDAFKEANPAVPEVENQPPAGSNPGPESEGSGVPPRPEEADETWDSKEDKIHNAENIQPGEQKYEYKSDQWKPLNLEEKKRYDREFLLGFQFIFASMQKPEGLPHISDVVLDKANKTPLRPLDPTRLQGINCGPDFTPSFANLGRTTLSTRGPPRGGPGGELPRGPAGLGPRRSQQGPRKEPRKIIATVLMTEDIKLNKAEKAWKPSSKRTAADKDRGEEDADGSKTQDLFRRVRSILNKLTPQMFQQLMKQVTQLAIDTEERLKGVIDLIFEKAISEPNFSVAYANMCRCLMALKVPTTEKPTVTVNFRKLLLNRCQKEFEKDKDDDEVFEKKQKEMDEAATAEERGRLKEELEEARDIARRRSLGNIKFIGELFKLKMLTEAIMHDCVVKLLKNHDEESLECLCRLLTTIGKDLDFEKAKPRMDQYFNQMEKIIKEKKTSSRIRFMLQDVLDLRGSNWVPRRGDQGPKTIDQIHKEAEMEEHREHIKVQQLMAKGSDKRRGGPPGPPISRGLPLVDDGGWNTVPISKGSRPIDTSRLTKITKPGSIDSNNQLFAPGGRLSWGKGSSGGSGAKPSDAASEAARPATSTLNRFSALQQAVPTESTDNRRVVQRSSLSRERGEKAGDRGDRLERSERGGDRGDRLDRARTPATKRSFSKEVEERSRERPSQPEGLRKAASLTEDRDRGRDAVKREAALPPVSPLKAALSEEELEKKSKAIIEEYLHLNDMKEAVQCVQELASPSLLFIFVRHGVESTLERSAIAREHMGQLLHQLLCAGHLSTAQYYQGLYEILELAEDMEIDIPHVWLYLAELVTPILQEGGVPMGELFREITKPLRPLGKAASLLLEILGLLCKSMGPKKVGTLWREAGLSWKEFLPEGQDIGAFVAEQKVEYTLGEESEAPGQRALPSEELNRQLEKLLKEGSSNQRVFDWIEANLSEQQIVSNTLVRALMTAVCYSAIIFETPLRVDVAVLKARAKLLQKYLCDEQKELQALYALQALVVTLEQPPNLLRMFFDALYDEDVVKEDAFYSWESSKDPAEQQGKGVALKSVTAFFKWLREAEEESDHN
Bcl-xL conf = counter-screen for MCL1 inhibitors: confirmation of human Bcl-xL inhibitors. hit rate 54% among 1,700. AID 2166. GST-Bcl-xL / FITC-Bim BH3 peptide FP binding. shares compounds with MCL1-BIM inh. inhibition, % at 10.9 µM;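 active = inhibition above a cutoff equal to the mean inhibition of all tested compounds plus 3 SD, cut at about 30% in these data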;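 also: 0% = DMSO wells and 100% = unlabeled Bim BH3 control peptide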
MCL1 inh confirm = MCL1-BIM-BH3 interaction inhibition, confirmation | GST-MCL1 / FITC-Bim-BH3 fluorescence polarization | hit rate 61% among 1,700 | shares compounds with MCL1-BIM inh | inhibition, % at 10.9 µM | AID 2168;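 active = inhibition above the average of all tested compounds plus 3 SD, cut at about 40% in these data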;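 also: 0% = DMSO wells and 100% = unlabeled Bim-BH3 control peptide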
Active calls of the source: *; [ ] = remark or other dose.

O=C(Nc1cccnc1)c1cc2cc(Br)ccc2o1 was read as MCL1-BIM inh 4.5.
`Cn1c(=O)c2[nH]c(-c3ccccc3Cl)c(O)c2n(C)c1=O` gave 14-3-3 Bad PPI -10.9, Mcl1 Bid PPI -7.7, Mcl1-Noxa inh 16.5, MCL1-BIM inh 134.0*, Bim-Mcl-1 -6.0, eIF4E 4G PPI 14.1, Bcl-xL conf 48.6* and MCL1 inh confirm 77.2*.
For Cc1c(Cl)cccc1Nc1nc(N)nc(CSc2nc3ccccc3s2)n1 the results were 14-3-3 Bad PPI 7.9, Mcl1 Bid PPI 14.9, Mcl1-Noxa inh 10.3, MCL1-BIM inh 8.1, Bim-Mcl-1 0.0 and eIF4E 4G PPI 5.6.
For CCOc1cccc(NC(=O)C2CC(=O)N(C)C(=Nc3cccc(F)c3)S2)c1 (configuration not stated) the results were 14-3-3 Bad PPI 7.4, Mcl1 Bid PPI -1.4, Mcl1-Noxa inh 21.6, MCL1-BIM inh 42.4*, Bim-Mcl-1 -5.0, eIF4E 4G PPI -2.1, Bcl-xL conf -0.7 and MCL1 inh confirm 0.5.
`CCC1(c2ccccc2)NC(=O)N(CC(=O)NCc2ccccc2OC)C1=O` (configuration not stated) gave MCL1-BIM inh -5.6.
NC(=O)NS(=O)(=O)Oc1ccccc1 was read as MCL1-BIM inh 11.1.
NC(=O)C[n+]1cccc2ccccc21 was read as 14-3-3 Bad PPI 20.1, Mcl1 Bid PPI -25.7, Mcl1-Noxa inh 47.4, MCL1-BIM inh active, Bim-Mcl-1 2.0, eIF4E 4G PPI -2.8, Bcl-xL conf 101.0* and MCL1 inh confirm 123.9*.
For CCC(=Nc1ccc(N)cc1)C1=C(O)C(C(=O)OC)C(C)(C)CC1=O (configuration not stated) the results were 14-3-3 Bad PPI -0.2, Mcl1 Bid PPI -59.4, Mcl1-Noxa inh 16.4, MCL1-BIM inh 61.0*, Bim-Mcl-1 5.0, eIF4E 4G PPI -15.6, Bcl-xL conf 30.3* and MCL1 inh confirm 19.1.
For C=CCc1cccc(/C=N/NC(=O)CNc2cccc3ccccc23)c1O the results were 14-3-3 Bad PPI -3.6, Mcl1 Bid PPI -15.5, Mcl1-Noxa inh 38.0, MCL1-BIM inh 47.3*, Bim-Mcl-1 1.0, eIF4E 4G PPI 1.7, Bcl-xL conf 11.1 and MCL1 inh confirm 53.6*.
COc1cc(C(=O)Nc2ccc3c(c2)CCCN3C(=O)c2ccco2)c([N+](=O)[O-])cc1OC was read as MCL1-BIM inh 3.5.
CCOC(=O)c1cc(C#N)c(SCC(=O)c2cc(C#N)c(SC)nc2C)[nH]c1=O was read as 14-3-3 Bad PPI 21.5, Mcl1 Bid PPI -100.4, Mcl1-Noxa inh 34.2, MCL1-BIM inh 116.7*, Bim-Mcl-1 0.0, eIF4E 4G PPI -9.4, Bcl-xL conf 20.8 and MCL1 inh confirm 18.0.
For O=C(CCN1C(=O)/C(=C\C=C\c2ccccc2)SC1=S)Nc1ccccc1C(=O)O the results were MCL1-BIM inh 42.6*, Bcl-xL conf 15.3 and MCL1 inh confirm 11.5.
`COCCCn1c(-c2ccco2)nc2ccccc2c1=O` gave 14-3-3 Bad PPI 4.7, Mcl1 Bid PPI 5.2, Mcl1-Noxa inh 12.9, MCL1-BIM inh 5.7, Bim-Mcl-1 0.0 and eIF4E 4G PPI 1.1.
Cc1ccc(C)c(NC(=O)C[n+]2ccccc2)c1 was read as MCL1-BIM inh 1.7.
Screening CCCCC1=CC2=C(c3ccco3)C(=O)C(C)(OC(=O)c3ccc(OC)cc3)C(=O)C2=CN1CCCN(CC)CC (configuration not stated) returned 14-3-3 Bad PPI -6.4, Mcl1 Bid PPI -53.7, Mcl1-Noxa inh 8.6, MCL1-BIM inh 53.3*, eIF4E 4G PPI 0.4, Bcl-xL conf 157.9* and MCL1 inh confirm active.
`COc1cccc(C(=O)N2CCN(C3CCN(Cc4ccccc4)CC3)CC2)c1OC` gave 14-3-3 Bad PPI 22.9, Mcl1 Bid PPI 30.3, Mcl1-Noxa inh 4.6, MCL1-BIM inh 5.8 and eIF4E 4G PPI -13.4.
For COc1ccc2nc(-n3c(O)c(C4=c5ccccc5=NC4=O)[nH]c3=S)sc2c1 the results were 14-3-3 Bad PPI 96.4*[fluorescence artefact?], Mcl1 Bid PPI 98.6*, Mcl1-Noxa inh 91.7*, MCL1-BIM inh 67.5*, Bim-Mcl-1 -9.0, eIF4E 4G PPI 51.8*[fluorescence artefact?], Bcl-xL conf 32.6* and MCL1 inh confirm 91.7*.
For CCOc1cc(/C=C(\C#N)C(=O)NCc2cccnc2)ccc1O the results were 14-3-3 Bad PPI 6.2, Mcl1 Bid PPI -22.1, Mcl1-Noxa inh 22.3, MCL1-BIM inh 2.5, Bim-Mcl-1 2.0 and eIF4E 4G PPI 3.4.
`COc1ccc(CNC(=O)c2ccc(N3CCC4(CC3)CC(c3ccc(Cl)cc3)=NO4)c(N)c2)cc1` gave MCL1-BIM inh 6.0.
Screening CCC(C(=O)NCCc1ccccc1OC)n1nc(C)c2c(C)n(-c3ccccc3)nc2c1=O (configuration not stated) returned MCL1-BIM inh 6.2.
CCOC(=O)C1=C(CSc2nc3c(cc2C#N)CN(C)CC3)OC(N)=C(C#N)C1c1ccc(Cl)cc1 (configuration not stated) was read as 14-3-3 Bad PPI -10.9, Mcl1 Bid PPI -26.3, Mcl1-Noxa inh 1.0, MCL1-BIM inh 52.5*, Bim-Mcl-1 0.0, eIF4E 4G PPI -3.4, Bcl-xL conf 40.9* and MCL1 inh confirm 43.8*.
Screening O=C1CCCC2=C1Sc1ccccc1N2 returned 14-3-3 Bad PPI -0.6, Mcl1 Bid PPI -4.1, Mcl1-Noxa inh 0.5, MCL1-BIM inh 69.0*, eIF4E 4G PPI 5.3, Bcl-xL conf 52.9* and MCL1 inh confirm 78.0*.
For CCOC(=O)N/N=C\c1ccc([N+](=O)[O-])o1 the results were 14-3-3 Bad PPI -12.4, Mcl1 Bid PPI -37.3, Mcl1-Noxa inh 0.8, MCL1-BIM inh 63.9*, Bim-Mcl-1 0.0, eIF4E 4G PPI 4.8, Bcl-xL conf 0.6 and MCL1 inh confirm 2.2.
Screening CC(Oc1ccc(Cl)cc1)C(=O)N/N=C/c1ccsc1 (configuration not stated) returned 14-3-3 Bad PPI 3.0, Mcl1 Bid PPI -2.1, Mcl1-Noxa inh 16.6, MCL1-BIM inh 11.5, Bim-Mcl-1 0.0 and eIF4E 4G PPI 5.5.
CN1CCN(C2=C(Cl)C(=O)N(CCc3ccccc3)C2=O)CC1 was read as 14-3-3 Bad PPI 13.2, Mcl1 Bid PPI -19.9, Mcl1-Noxa inh 2.2, MCL1-BIM inh 54.4*, Bim-Mcl-1 0.0, eIF4E 4G PPI -16.3, Bcl-xL conf 20.1 and MCL1 inh confirm 30.2.

High-throughput results: PubChem, several laboratories
